Tau fluor counter: counter-screen for tau fibril formation inhibitors; tau K18 P301L Alexa594 fluorescence, heparin fibrillization; Potency, µM (top dose mostly 57.7 µM), for inactives: at the top dose activity change, negative = decrease; 280,000 tested, 0.93% active; AID 1463; also: potency is read from the fitted curve at half-maximal effect; nearly all actives have a fitted effect of over 55% in size
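Human K18 P301L tau (15 uM unlabeled plus 0.24 uM Alexa 594-labeled, final) in 100 mM sodium acetate pH 7 was mixed with compound and 20 uM heparin and incubated 6 hr at 37 C.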
KDM4E inh: inhibitors of human JMJD2E histone demethylase | Potency, µM (titrated, usually from 57.1 µM), without a hit: at the top dose activity change, negative = inhibition, usual class: inhibitors | 230,000 tested, 1.6% active | JMJD2E catalytic domain, FDH-coupled NADH fluorescence (FDH is formaldehyde dehydrogenase) | B2RXH2; active = well fitted inhibition curve with a large enough effect, not every such curve was filed as active; inconclusive = small, poorly fitted or top-dose-only effect, or another doubt; inactive = no such curve, though single readings can be large or run the other way;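 also: potency is read from the fitted curve at half-maximal effect; 0% = wells with enzyme and -100% = buffer wells without enzyme; nearly all actives have a fitted effect of over 50% in size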
Target sequence (B2RXH2 1-337 limits assumed): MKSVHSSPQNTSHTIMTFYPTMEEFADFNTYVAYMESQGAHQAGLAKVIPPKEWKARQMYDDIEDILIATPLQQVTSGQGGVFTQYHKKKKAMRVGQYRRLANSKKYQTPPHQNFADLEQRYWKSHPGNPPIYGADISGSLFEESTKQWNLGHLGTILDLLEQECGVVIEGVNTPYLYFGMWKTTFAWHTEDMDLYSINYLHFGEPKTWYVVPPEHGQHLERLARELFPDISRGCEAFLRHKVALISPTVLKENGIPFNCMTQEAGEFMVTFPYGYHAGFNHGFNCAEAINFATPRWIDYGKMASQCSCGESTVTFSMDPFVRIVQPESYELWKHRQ
Tau ThT inhib: inhibitors of human tau fibril formation, thioflavin T binding; recombinant tau K18 P301L (four-repeat tau fragment), heparin-induced fibrillization, ThT fluorescence; P10636; Potency, µM (doses to about 57.4 µM), for inactives: at the highest dose activity, negative = inhibition, most hits filed as inhibitors; 270,000 tested, 2.1% active; AID 1460; also: potency is read from the fitted curve at half-maximal effect; nearly all actives have a fitted effect of over 55% in size
Target sequence (P10636 561-689 P618L limits assumed): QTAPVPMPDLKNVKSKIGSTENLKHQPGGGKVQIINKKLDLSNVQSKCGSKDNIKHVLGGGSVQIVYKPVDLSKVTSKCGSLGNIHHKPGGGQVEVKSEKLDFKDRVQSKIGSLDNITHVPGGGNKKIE
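Heparin-induced (20 uM) aggregation of recombinant human K18 P301L tau, 15 uM unlabeled with 0.24 uM labeled, pH 7 acetate buffer, 6 hr at 37 C with compound. Fibrils quantified by 30 uM ThT fluorescence after 1 hr ambient incubation.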
FBPA coupling cs: counter-screen for Giardia aldolase inhibitors: coupling enzyme system; 290,000 tested, 0.67% active; activity change, negative = inhibition, % at 58.2 µM, hits read low; coupling enzyme system counterscreen, AmpLite Red fluorescence; AID 2472; in the data active = activity change below about -30%
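Activity here indicates interference with the coupling reaction, not aldolase inhibition. Compounds at 57.5 uM final met coupling enzymes for 10 min at RT; substrate and AmpLite Red detection followed, with a 525/598 nm fluorescence read after 20 min.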
Sfp PPTase inh: Sfp phosphopantetheinyl transferase inhibition; Biochemical Sfp PPTase activity, qHTS; Potency, µM, for inactives: largest response in the series, negative = inhibition, hits mostly inhibitors; 310,000 tested, 3.5% active; AID 1490;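 also: the enzyme is Sfp with the accession as filed and its product quenches rhodamine fluorescence; potency is read from the fitted curve at half-maximal effect; 0% = enzyme reaction without inhibitor and -100% = no enzyme wells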
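Fluorescence-quenching assay: 15 nM Sfp-PPTase preincubated 15 min at room temperature with compound, then 5 uM rhodamine-CoA and 12.5 uM BHQ-2-labelled YbbR peptide added. Fluorescence (ex 525/em 598 nm) read at start and after 30 min; difference gives rate.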
Tau FP inhib: inhibitors of human tau fibril formation | P10636 | K18 P301L tau heparin fibrillization, Alexa594 FP, 6 h | Potency, µM (highest dose often 57.7 µM), for inactives: at the top dose activity, negative = inhibition, hits mostly inhibitors | 280,000 tested, 0.39% active; also: potency is read from the fitted curve at half-maximal effect; nearly all actives have a fitted effect of over 55% in size
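Read-out: fluorescence polarization of Alexa 594-labeled tau (0.24 uM), 555 nm excitation, 632 nm emission. Mixtures held 15 uM unlabeled K18 P301L, compound and 20 uM heparin, pH 7 acetate buffer, incubated 6 hr at 37 C.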
Numbers without * were called inactive; ? = inconclusive; / = no result given; ! = not confirmed by another sample; [ ] = remark or other dose. Hits are enriched below; roughly 5.3% of the tested compounds scored in any of these assays. Unless noted, calls follow the shape of the dose curve; as a rule, active = well fitted curve in the direction sought with a large enough effect; inconclusive = small, poorly fitted or top-dose-only effect, or another doubt; inactive = no such curve, though single readings can be large; an effect the other way counts as inactive or inconclusive. Unless noted, % is scaled to controls: 0 for no effect and ±100 for the full control effect.

SMILES | Tau fluor counter | KDM4E inh | Tau ThT inhib | FBPA coupling cs | Sfp PPTase inh | Tau FP inhib
CN(C)c1ccc(C(=S)N2CCOCC2)cc1 | -6% | 4% | 2% | 0 | 1% | 1%
COC(=O)[C@@]1(Cc2ccc(F)cc2)[C@H]2c3cc(C(=O)N4CCCC4)n(Cc4ccc(C)o4)c3C[C@H]2CN1C(=O)c1ccccc1 | -12% | ? | ? | -1 | 40µM* | -14%
CC(=O)NS(=O)(=O)c1ccc2sc(C)nc2c1 | -1% | -1% | -5% | 0 | 79µM* | 4%
Cc1cc(C)c2nc(-c3ccccn3)cc(C(=O)NCCc3ccc(S(N)(=O)=O)cc3)c2c1 | -12% | ? | 0% | 0 | 28µM* | -3%
N=c1c2c(ncn1Cc1ccco1)Oc1ccc3ccccc3c1C2c1ccccc1 (stereo unspecified) | -23% | 6% | -10% | -1 | 22µM* | ?
CN(Cc1ccccc1)C(=O)[C@H](Cc1ccc2ccccc2c1)NC(=O)[C@@H]1CCCN1C(=O)Nc1ccccc1[N+](=O)[O-] | -27% | / | ? | 0 | 9% | 14%
N[C@H](Cc1cc(I)c(Oc2ccc(O)c(I)c2)c(I)c1)C(=O)O | / | -4%[25.5 µM] | / | 3 | 33% | /
CCc1c(C)sc(NC(=O)OC)c1C(=O)N1CCCCC1 | 1% | -8% | -7% | 1 | 50µM* | -1%
CCOC(=O)c1c(C)n(C)c2ccc(OCC(O)CN3CCN(C)CC3)cc12 (stereo unspecified) | 2% | -3% | -8% | -1 | 6% | 5%
CC(=O)c1ccc(NC(=O)CN2C(=O)CCc3ccccc32)cc1 | -23% | / | ? | / | / | -1%
CN(C)c1ccc(C(=S)N2CCN(c3ccc([N+](=O)[O-])cc3)CC2)cc1 | -9% | -5% | -7% | -30* | 3.5µM* | 3%
CCOC(=O)/C(C#N)=C1\CC2CCC1(C)C2(C)C (stereo unspecified) | -10% | -23% | -8% | 6 | 40µM* | -7%
O=C(NCc1ccco1)/C(=C/c1ccccc1)NC(=O)c1ccco1 | / | / | / | 4 | 15% | /
O=[N+]([O-])c1ccc(Nc2nc(N/N=C/c3cccc(F)c3)nc(N3CCCC3)n2)cc1 | ? | 1% | ? | 2 | 8% | -13%
CCCCn1c(SCC(=O)c2ccc3c(c2)OCCO3)nnc1-c1ccco1 | -4% | 0% | -5% | 1 | 50µM* | 7%
COc1cccc(NC(=O)c2nnn(Cc3ccc(OC)c(Br)c3)c2N)c1 | -19% | / | 7% | / | / | ?
C/C(CC(=O)N1CCN(C=O)CC1)=N\NC(=O)c1ccc([N+](=O)[O-])cc1 | 12%[2.34 µM] | -10% | -9% | 2 | ? | -13%
S=c1[nH]nc(-c2cccs2)n1/N=C/c1cn(-c2ccccc2)nc1-c1ccccc1 | ? | 3% | ? | 1 | -1% | -5%
CCOC(=O)c1ccc(NC(=O)c2nc[nH]c2C(=O)N[C@@H](CC(C)C)C(=O)OCc2ccccc2)cc1 | -30% | -6% | ? | -10 | 17% | 8.9µM*
N#CCCn1c(=O)c(-c2ccccc2)nc2cnc(N3CCOCC3)nc21 | / | / | / | 1 | -5% | /
C[C@H](CCC(=O)NCC(=O)O)C1CC[C@H]2C3CC[C@@H]4C[C@H](O)CC[C@]4(C)C3C[C@H](O)[C@]12C (stereo partly specified) | 0% | / | -3% | / | 7% | -1%
Cc1cnc(C(=O)Nc2ccccc2-n2cccc2)cn1 | -10% | -1% | -16% | 0 | 45µM* | -5%
CC1(C)CC(=O)C=C(NC2=CC3OC(c4ccccc4)OCC3OC2=O)C1 (stereo unspecified) | -7% | -7% | 18µM* | 1 | 28µM* | ?
N#CC(C#N)=C(N)/C(C#N)=C/c1cc(O)c(O)c(O)c1 | ? | / | 11µM* | / | 40µM* | ?
CCn1c(C)c(C(C)=O)c(N2CCN(C(c3ccccc3)c3ccccc3)CC2)nc1=S | 3% | 9% | 4% | -4 | ? | 5%
SMILES | Tau fluor counter | KDM4E inh | Tau ThT inhib | FBPA coupling cs | Sfp PPTase inh | Tau FP inhib
O=C(Nc1nnc(S(=O)(=O)N2CCOCC2)s1)c1ccccc1 | / | / | / | -18 | -12% | /
O=C(CSc1nc2ccc(NC(=O)CSc3nnnn3Cc3ccccc3)cc2s1)Nc1ccccc1 | ? | -17% | -10% | -3 | -6% | ?
COc1cc2c(cc1OC)C(c1ccc(-c3ccc(Cl)c(Cl)c3)o1)=NCC2 | ? | -15% | 11µM* | 0 | 20µM* | 13%
COc1ccc(C2CC(c3ccccc3)Oc3cc4c(cc32)OCO4)cc1 (stereo unspecified) | / | / | / | -23 | 45µM*! | /
COCc1cc(C)nc(OCC(=O)N/N=C/c2ccc(O)cc2)c1C#N | -7% | 6% | -4% | 1 | 1% | 10%
O=C1N/C(=C\c2ccc(O)cc2)C(=O)c2ccccc21 | -28% | -8% | ? | -31* | -77% | -4%
CN(C)CCNC(=O)c1ccc(-n2c(-c3ccccc3)cc3c2CCCCC3)cc1 | ? | / | 1% | / | / | 22µM*
CCn1c2ccccc2c2cc(NC(=O)COC(=O)c3ccccc3F)ccc21 | -26% | -5% | -7% | 1 | -5% | 1%
COc1ccc(Cc2n[nH]c(=S)n(N)c2=O)cc1 | -4% | -2% | -2% | -1 | 56µM* | 7%
COc1cccc(-c2nc(SCC(=O)Nc3ccc4c(c3)OCO4)c(-c3ccccc3)[nH]2)c1 | 7.9µM*[quencher] | / | ? | / | / | -6%
CC(C)CCN(Cc1ccco1)C(=O)c1cc2c(Cl)nc3ccccc3c2s1 | -28% | / | ? | / | / | -2%
C[C@]12C[C@H](O)CC(CO)(CO)C1[C@H](O)C[C@@]13CC4[C@@H](CC12)[C@@]4(C)C3 (stereo partly specified) | -3% | 7% | -2% | 1 | 4% | 0%
CO[C@H]1COC(=O)[C@@H](C)COC(=O)[C@H](C)NC(=O)C/C=C\[C@H]1C | 0%[11.6 µM] | / | 1%[11.5 µM] | 1 | 8% | 0%[11.6 µM]
Cc1ccc(CNC(=O)CCS(=O)(=O)c2ccc(Br)cc2)cc1 | -11% | 11µM* | -5% | 5 | 22% | 2%
Cc1cnc(C(=O)Nc2ccc(N3CCN(C(=O)OC(C)(C)C)CC3)cc2)cn1 | -21% | 16% | 1.8µM* | 2 | 8% | -7%
CCOC(=O)N1CCN(C2=C(NS(=O)(=O)c3ccccc3)C(=O)c3ccccc3C2=O)CC1 | / | / | / | / | -6% | /
CN(C)CC1CCn2c(c(C3=C(c4cn(C)c5ccccc45)C(=O)NC3=O)c3ccccc32)C1 (stereo unspecified) | / | / | / | 1 | -22% | /
